In PMC4336329 (PLoS ONE, 2015):
About 14,000 (4.5%) of roughly 310,000 compounds showed an effect of 50% or more. The effect is printed as a negative number. The full list was thinned out, with strong results kept by preference.

Target: human ether-à-go-go-related gene (hERG) potassium channel (human, UniProt Q12809)
Assay: primary screen, population patch clamp on CHO cells stably expressing hERG; higher = less effect of the substance
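Also: peak tail current of the secondary pulse compared with the same well before compound.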

Sequence of human ether-à-go-go-related gene (hERG) potassium channel (Q12809 whole entry, looked up): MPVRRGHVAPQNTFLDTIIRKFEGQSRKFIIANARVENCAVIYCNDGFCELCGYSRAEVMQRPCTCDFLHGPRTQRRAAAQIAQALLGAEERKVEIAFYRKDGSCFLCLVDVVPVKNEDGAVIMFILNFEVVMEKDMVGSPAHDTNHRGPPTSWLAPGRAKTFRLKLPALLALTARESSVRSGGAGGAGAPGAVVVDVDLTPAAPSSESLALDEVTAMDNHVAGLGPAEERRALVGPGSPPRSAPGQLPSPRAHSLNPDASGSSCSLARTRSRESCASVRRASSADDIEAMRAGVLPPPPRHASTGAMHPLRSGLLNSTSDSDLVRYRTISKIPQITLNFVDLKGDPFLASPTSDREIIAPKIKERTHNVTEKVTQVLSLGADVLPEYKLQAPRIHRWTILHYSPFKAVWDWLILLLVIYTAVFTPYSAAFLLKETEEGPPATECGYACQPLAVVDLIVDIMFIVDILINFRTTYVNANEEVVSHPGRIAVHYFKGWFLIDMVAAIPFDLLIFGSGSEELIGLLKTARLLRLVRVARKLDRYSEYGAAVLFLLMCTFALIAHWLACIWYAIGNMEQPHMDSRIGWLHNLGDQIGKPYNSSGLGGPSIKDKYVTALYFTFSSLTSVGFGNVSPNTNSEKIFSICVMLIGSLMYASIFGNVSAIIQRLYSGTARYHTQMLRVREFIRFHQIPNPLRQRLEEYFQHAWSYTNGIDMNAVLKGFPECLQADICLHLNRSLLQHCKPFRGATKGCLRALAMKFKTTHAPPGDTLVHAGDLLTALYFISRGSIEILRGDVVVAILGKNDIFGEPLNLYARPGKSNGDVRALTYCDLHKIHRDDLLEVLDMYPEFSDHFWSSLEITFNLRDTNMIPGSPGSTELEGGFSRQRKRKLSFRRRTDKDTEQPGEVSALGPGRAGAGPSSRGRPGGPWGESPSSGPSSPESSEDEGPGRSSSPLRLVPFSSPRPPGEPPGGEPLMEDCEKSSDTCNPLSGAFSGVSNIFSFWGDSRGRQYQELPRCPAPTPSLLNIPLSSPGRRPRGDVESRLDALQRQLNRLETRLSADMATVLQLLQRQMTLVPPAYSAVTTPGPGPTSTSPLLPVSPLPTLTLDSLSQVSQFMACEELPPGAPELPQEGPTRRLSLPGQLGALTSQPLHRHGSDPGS

Row | SMILES | hERG current change (%, negative = inhibition) at 10uM [%]
1 | O=C(CN1C2CCCC1CC(NC(=O)c1ccccc1)C2)Nc1ccccc1 (stereo not shown) | -50.7
2 | CCOC(=O)C1(CC2CC2)CCN(S(=O)(=O)/C=C/c2ccccc2)CC1 | -18.4
3 | O=C(/C=C/c1ccc([N+](=O)[O-])cc1)NC1CC2CCC1C2 (stereo not shown) | -67.8
4 | COc1ccc(N(C)S(=O)(=O)c2cccc(C(=O)NCC(c3ccco3)N3CCCC3)c2)cc1 (stereo not shown) | -33.9
5 | S=C(NCc1ccc(Cl)cc1Cl)Nc1ccccc1 | 10.1
6 | CC(=O)c1cc(CN2CCN(Cc3ccccc3)C(CCO)C2)cs1 (stereo not shown) | 2.03
7 | O=C1N(Cc2cccc(Cl)c2)C[C@@H]2C[C@@H](c3cccc4cccnc34)N3CCC[C@@]123 | -78
8 | C/C(=N\NC(=O)CNc1ccccc1)c1ccccc1 | -12.8
9 | CC(C)N1CCC2(CC1)N=C(c1ccc3c(c1)OCO3)CC(c1cc(Cl)ccc1O)N2 (stereo not shown) | -67.1
10 | Cc1ccnc(NC(=O)c2cccc(S(=O)(=O)NCc3ccccc3)c2)c1 | -34.6
11 | COc1ccc(OC)c(S(=O)(=O)N2CCC(C(=O)NCc3ccc4c(c3)OCO4)CC2)c1 | -3.84
12 | CC(C)(C)c1ccc(OCC(=O)O)cc1 | 17.9
13 | Cc1c(C(=O)N2CCN(c3cccc(Cl)c3)CC2)cccc1[N+](=O)[O-] | -42.5
14 | COc1ccc(C2=Nn3c([n+](C)c4ccccc43)SC2)cc1.[Br-] | -44.2
15 | O=C(NCCCc1ccccc1)C(=O)NCC1OCCN1S(=O)(=O)c1cc(F)ccc1F (stereo not shown) | -15
16 | O=C(C1CCN(S(=O)(=O)c2ccc(Cl)cc2)CC1)N1CCN(c2ccccn2)CC1 | -64.7
17 | Cc1ccccc1CSCc1ccc(C(=O)NCCCN2CCOCC2)o1 | -47.6
18 | COc1ccc2nc(C)cc(SCC(=O)N/N=C/c3c(OC)ccc4ccccc34)c2c1 | 12.8
19 | Br.CCCCCCCCn1ccc(=N)cc1 | -27
20 | CCC1(c2ccccc2)NC(=O)N(CC(=O)NC2(C#N)CCCCC2)C1=O (stereo not shown) | 2.94
21 | COC(=O)C(NNc1ccccc1C)(NC(=O)c1ccc(F)cc1)C(F)(F)F (stereo not shown) | -1.2
22 | Cc1ccc(-n2c(SCC(=O)NCCC3=CCCCC3)nc3n[nH]c(C)c3c2=N)cc1Cl | -9.38
23 | Cc1ccc2[nH]c(=O)c(CN(Cc3ccccc3)C(=S)NCCCN(C)C)cc2c1 | -24.9
24 | O=C(CN1C(=O)S/C(=C\C=C\c2ccccc2)C1=O)N1CCCCC1 | 10.8
25 | Cc1cccc2cc(CN(Cc3ccccc3)C(=S)NCCCN(C)C)c(=O)[nH]c12 | -38
